Drawing on PubChem BioAssay, this text covers composite z-score and z-score for 11 molecules.

In experiment [1] the test system is Plasmodium falciparum Sir2 (PF13_0152, Sir2A). Briefly: pfSir2 binders on small-molecule microarrays, primary screen, biochemical, small-molecule microarray, 635 nm fluorescence (AID 1098).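 Also: score merges spot fluorescence intensity with its signal-to-noise ratio.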 Conditions: small-molecule microarray binding, fluorescence 635 nm; higher = more signal.
Experiment [2] is described as follows: small-molecule microarray binders of probe aDKK1, primary screen, biochemical, biotinylated probe, 635/667 nm fluorescence (AID 1099).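 Also: score merges 667nm spot fluorescence with signal to noise across triplicate slides; reference of the scale not given here.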 Particulars: higher = more signal.
Experiment [3] in a line: small-molecule microarray binders of probe aCHRDL2, primary screen, biochemical, biotinylated probe, 635/667 nm fluorescence (AID 1100). Particulars: higher = more signal.
Experiment [4] can be described thus: splicing luciferase reporter signal modulators, primary screen, spliceosome inhibition project, cell-based, HEK293, splice +/- reporter (AID 1101).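 Also: HEK293 cells carrying a splicing-competent luciferase reporter gene; test concentration not given here.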 Conditions: luminescence, 24 h, higher = more signal, called active from +8 up or from −8 down.
Experiment [5] concerns the target Fibroblast growth factor 10 (Homo sapiens) (UniProt O15520). As to the kind of experiment: FGF10 binders on small-molecule microarrays, primary screen, biochemical, small-molecule microarray, 635 nm fluorescence (AID 1102). Conditions: FGF10 binding, fluorescence 635 nm, higher = more signal.
In experiment [6] the test system is glycogen synthase kinase-3 (GSK3A per assay name; protocol says GSK3B). Briefly: GSK3 binders on small-molecule microarrays, primary screen, biochemical, small-molecule microarray, 635 nm fluorescence, GSK3A (AID 1103). Also: the record names both GSK3A and GSK3B. Particulars: small-molecule microarray binding, fluorescence 635 nm; higher = more signal.
The target in experiment [7] is Epidermal growth factor receptor (Homo sapiens) (UniProt P00533). As to the kind of experiment: EGFR binders on small-molecule microarrays, primary screen, biochemical, small-molecule microarray, 635 nm fluorescence (AID 1104).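 Also: score merges 667 nm emission intensity with spot signal to noise over triplicate slides.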 Particulars: EGFR binding, higher = more signal.
Chain of Epidermal growth factor receptor (Homo sapiens) (P00533 whole entry, looked up): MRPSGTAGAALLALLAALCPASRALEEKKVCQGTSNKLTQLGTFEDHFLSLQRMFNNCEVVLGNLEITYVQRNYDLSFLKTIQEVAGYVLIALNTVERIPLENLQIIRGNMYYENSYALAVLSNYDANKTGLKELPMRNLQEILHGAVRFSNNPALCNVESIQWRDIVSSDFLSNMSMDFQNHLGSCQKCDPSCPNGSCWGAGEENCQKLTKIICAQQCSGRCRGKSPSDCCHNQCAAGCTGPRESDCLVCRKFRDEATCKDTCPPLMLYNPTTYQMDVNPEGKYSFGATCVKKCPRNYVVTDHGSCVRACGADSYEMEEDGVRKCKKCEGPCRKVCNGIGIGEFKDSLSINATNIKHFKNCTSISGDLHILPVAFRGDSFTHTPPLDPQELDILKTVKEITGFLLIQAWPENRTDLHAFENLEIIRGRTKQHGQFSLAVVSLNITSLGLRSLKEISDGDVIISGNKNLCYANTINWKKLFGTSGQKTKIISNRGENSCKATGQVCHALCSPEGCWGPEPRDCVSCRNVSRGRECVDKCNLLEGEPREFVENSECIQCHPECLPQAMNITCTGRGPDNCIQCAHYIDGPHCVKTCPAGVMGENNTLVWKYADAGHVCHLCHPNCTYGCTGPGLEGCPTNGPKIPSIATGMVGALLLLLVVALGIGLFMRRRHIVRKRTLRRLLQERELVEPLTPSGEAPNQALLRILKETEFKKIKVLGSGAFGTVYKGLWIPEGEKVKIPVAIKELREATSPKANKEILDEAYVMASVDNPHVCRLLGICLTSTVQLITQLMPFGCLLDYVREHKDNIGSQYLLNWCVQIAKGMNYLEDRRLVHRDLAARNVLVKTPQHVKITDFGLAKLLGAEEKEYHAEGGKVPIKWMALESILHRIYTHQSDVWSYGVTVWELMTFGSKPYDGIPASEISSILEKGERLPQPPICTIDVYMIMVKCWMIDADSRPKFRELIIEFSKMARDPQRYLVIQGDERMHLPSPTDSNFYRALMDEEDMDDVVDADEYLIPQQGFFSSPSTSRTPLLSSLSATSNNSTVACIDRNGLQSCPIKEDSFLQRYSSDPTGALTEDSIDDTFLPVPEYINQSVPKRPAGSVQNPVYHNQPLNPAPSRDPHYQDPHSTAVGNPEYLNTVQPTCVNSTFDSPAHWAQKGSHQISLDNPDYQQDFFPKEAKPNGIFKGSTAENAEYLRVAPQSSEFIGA
In experiment [8] the target is Follistatin-related protein 3 (Homo sapiens) (UniProt O95633). Briefly: FSTL3 binders on small-molecule microarrays, primary screen, biochemical, small-molecule microarray, 635 nm fluorescence (AID 1105).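 Also: score merges emission near 667 nm and signal to noise per printed spot across three slides.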 Conditions: FSTL3 binding, higher = more signal.
Chain of Follistatin-related protein 3 (Homo sapiens) (O95633 whole entry, looked up): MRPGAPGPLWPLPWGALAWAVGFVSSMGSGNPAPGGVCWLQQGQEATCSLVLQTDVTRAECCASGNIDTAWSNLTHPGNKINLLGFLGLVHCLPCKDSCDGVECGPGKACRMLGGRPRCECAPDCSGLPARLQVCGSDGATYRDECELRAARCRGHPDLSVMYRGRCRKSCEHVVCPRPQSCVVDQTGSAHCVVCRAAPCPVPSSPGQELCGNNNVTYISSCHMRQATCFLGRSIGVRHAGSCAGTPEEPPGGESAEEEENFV
In experiment [9] the target is Dickkopf-related protein 1 (Homo sapiens) (UniProt O94907). As to the kind of experiment: DKK1 binders on small-molecule microarrays, primary screen, biochemical, small-molecule microarray, 635 nm fluorescence scan (AID 1106).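 Also: score merges emission near 667 nm with signal to noise over three replicate slides.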 Particulars: DKK1 binding, higher = more signal.
Chain of Dickkopf-related protein 1 (Homo sapiens) (O94907 whole entry, looked up): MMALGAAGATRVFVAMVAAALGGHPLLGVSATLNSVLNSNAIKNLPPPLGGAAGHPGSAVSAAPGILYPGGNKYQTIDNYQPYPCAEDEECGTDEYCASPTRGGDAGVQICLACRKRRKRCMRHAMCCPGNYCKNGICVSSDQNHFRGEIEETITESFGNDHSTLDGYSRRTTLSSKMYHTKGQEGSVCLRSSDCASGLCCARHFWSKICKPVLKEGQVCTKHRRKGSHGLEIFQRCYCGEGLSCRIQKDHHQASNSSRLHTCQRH
For experiment [10], the system named is Inhibin beta A chain (activin A). As to the kind of experiment: INHBA (activin A) binders on microarrays, primary screen, biochemical, small-molecule microarray, 635 nm fluorescence scan (AID 1107).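 Also: mouse activin A protein probed at 4.33 µg/mL on printed slides; score merges bound-protein fluorescence near 667 nm with spot signal-to-noise.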 Particulars: small-molecule microarray binding, higher = more signal.

Active and inactive are the calls of the source.

Chain of Fibroblast growth factor 10 (Homo sapiens) (O15520 whole entry, looked up): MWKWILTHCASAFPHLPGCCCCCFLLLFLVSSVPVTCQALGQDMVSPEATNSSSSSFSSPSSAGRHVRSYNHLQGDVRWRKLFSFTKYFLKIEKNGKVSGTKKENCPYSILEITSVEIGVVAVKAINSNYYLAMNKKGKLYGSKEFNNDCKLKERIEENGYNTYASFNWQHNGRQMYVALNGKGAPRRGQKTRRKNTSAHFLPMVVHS

Take `COc1ccc([Si](C)(C)[C@@H]2[C@@H](CC(=O)N3CCC[C@H]3CO)O[C@]3(C(=O)N(Cc4cccc(N5C(=O)COc6ccccc65)c4)c4ccccc43)[C@H]2C)cc1`: the composite z-score in experiment [1] is 0.911; in experiment [2], -0.0948; in experiment [3], 0.157; in experiment [5], 0.723; in experiment [6], 0.746; in experiment [7], 0.447. For the same molecule, the composite z-score in experiment [8] amounted to 0.579; in experiment [9], 0.173; in [10], 0.615. Further, the z-score in [4] was -1.06 (inactive).

With `C=CCOC(=O)[C@@]1(Cc2ccccc2)C[C@H]2CO[C@H](c3ccc(OC)cc3)N2C1=O`, the composite z-score in experiment [1] was 0.335; in experiment [2], -0.0298; in experiment [3], -0.0084; in [5], 0.25; in experiment [6], -0.0535; in experiment [7], 0.201. The values for the composite z-score in experiment [8], in experiment [9] and in experiment [10] were 0.2, 0.286 and 0.351, respectively. For the same molecule, in [4], the z-score is -0.543 (inactive).

As for `CCOC(=O)C[C@H]1[C@H](OC(=O)Cc2ccc3c(c2)OCO3)[C@@H](NC(=O)c2ccc3ccccc3n2)c2cc(OCCCO)ccc2N1C(=O)c1ccccc1`, the composite z-score is 0.153 in experiment [1]; 0.0565 in [2]; -0.33 in [3]; 0.445 in [5]; 0.0897 in [6]; 0.0654 in experiment [7]. The composite z-score amounted to 0.73 in [8], 0.283 in [9] and 0.696 in experiment [10]. For the same molecule, the z-score in [4] is -0.149 (inactive).

Regarding `CC(=O)N1CC2(CC2)CC1c1ccccc1` (stereo not given), the composite z-score is -0.295 in [1]; 0.234 in experiment [2]; -0.0067 in [3]; 0.281 in experiment [5]; 0.152 in [6]; 0.461 in experiment [7]. Also, the composite z-score in experiment [8] is -0.154; in experiment [9], -0.0538; in experiment [10], 0.791. The z-score in experiment [4] was 0.665 (inactive).

As for `C=CC[C@@H](OC(=O)Nc1ccc(OC)cc1)c1ccc(O)c(F)c1`, the composite z-score is 1.69 in experiment [1]; -0.0015 in [2]; 0.74 in experiment [3]; -0.549 in experiment [5]; -0.363 in [6]; -1.2 in [7]. In addition, the values for the composite z-score in experiment [8], in [9] and in [10] were -0.741, -0.658 and 0.19, respectively. Moreover, the z-score in experiment [4] was -1.95 (inactive).

For the molecule `CCCCCN1CC=CC23O[C@@H]4/C=C\CCCOC(=O)C4[C@H]2C(=O)N(C(C)CO)[C@@H]3C1=O` (stereo not given in full), the composite z-score in experiment [1] was 2.01; in experiment [2], -0.339; in experiment [3], 0.525; in experiment [5] it was -1.43; in experiment [6] it was -1; in [7], -1.07. Further, the composite z-score in experiment [8] is -0.706; in experiment [9], -0.964; in experiment [10] it was -0.57. Besides, the z-score in experiment [4] was 0.1 (inactive).

Turning to `COc1cc(NN2C(C(O)c3ccco3)C=CC3C(=O)N(C)C(=O)C32)cc(OC)c1OC` (stereo not given), the composite z-score in [1] was 1.5; in experiment [2], 0.88; in [3], 0.469; in experiment [5], 0.138; in experiment [6], 1.1; in experiment [7], -0.169. Moreover, the results for the composite z-score in experiment [8], in experiment [9] and in experiment [10] were 0.0253, 0.216 and 0.752, respectively. In addition, in [4], the z-score was 0.579 (inactive).

For `COc1ccc([Si](C)(C)[C@@H]2[C@@H](CCO)O[C@]3(C(=O)N(Cc4ccccc4)c4ccc(N5C(=O)c6cccc7cccc5c67)cc43)[C@H]2C)cc1`, the composite z-score in experiment [1] is 1.42; in experiment [2], 0.0194; in experiment [3] it was 0.42; in experiment [5], -0.231; in experiment [6], -0.642; in experiment [7], -0.0299. In addition, the values for the composite z-score in experiment [8], in [9] and in experiment [10] were -0.448, -0.0876 and -0.344, respectively. The z-score in [4] is -0.884 (inactive).

As to `O=C1O[C@@H](c2ccccc2)[C@@H](c2ccccc2)N2[C@@H](c3ccc(OCCO)cc3)[C@]3(C(=O)Nc4ccc(C#CC5=CCCCC5)cc43)[C@@H](C(=O)NC[C@H](O)c3ccccc3)[C@H]12`, the composite z-score in experiment [1] is 0.674; in experiment [2], -0.653; in experiment [3] it was -0.762; in [5], 1.4; in experiment [6], 1.31; in experiment [7], 0.445. For the same molecule, the composite z-score in experiment [8] turned out to be 1.4; in experiment [9], 0.708; in experiment [10] it was 1.07. Besides, the z-score in [4] is 0.556 (inactive).

Regarding `COC(=O)[C@@H]1N=C(c2ccc(OCCCO)cc2)O[C@@H]1C`, the composite z-score in experiment [1] is -0.0756; in experiment [2] it was 0.017; in [3], 0.795; in experiment [5] it was 0.965; in experiment [6], 0.16; in experiment [7] it was -0.55. Further, the composite z-score in experiment [8] is -0.0372; in experiment [9], 0.0375; in experiment [10], -0.004. The z-score in experiment [4] was 0.04 (inactive).

In the case of `CN(C)C(=O)[C@@]1(Cc2ccccc2CN=[N+]=[N-])N=C(c2ccc(OCCCO)cc2)O[C@H]1c1ccccc1N=[N+]=[N-]`, the composite z-score in experiment [1] was 1.63; in [2], 0.842; in [3], 1; in experiment [5], 0.884; in experiment [6], 0.588; in experiment [7] it was -0.239. The composite z-score in experiment [8] is 0.724; in [9] it was -0.451; in experiment [10], 0.987. Moreover, in [4], the z-score was -0.731 (inactive).
